Data published in PubChem BioAssay (Tox21).
Inconclusive results are not listed. Calls of active or inactive are those of the source. Unless noted, calls follow the shape of the full dose curve.

Tests used:
[1] = Nuclear factor erythroid 2-related factor 2/antioxidant responsive element (Nrf2/ARE) small molecule agonists: qHTS cell viability counter screen in human keratinocytes (AID 1919968; active = well fitted curve in the direction sought with a large enough effect in the repeat runs; an effect the other way counts as inactive or inconclusive; also: nearly all actives have a fitted effect of over 55% in size)
Procedure, shortened: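 In human HaCaT keratinocytes stably expressing an ARE-driven luciferase, compound exposure lasted 23 h at 37 C under 5% CO2. Viable cells are quantified with a protease-based fluorogenic reagent (CellTiter-Fluor) read 1 h after addition.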

[2] = Nuclear factor erythroid 2-related factor 2/antioxidant responsive element (Nrf2/ARE) small molecule agonists: luciferase reporter gene qHTS assay in human keratinocytes (AID 1919969); also: nearly all actives have a fitted effect of over 35% in size
[3] = molecular target: Gonadotropin-releasing hormone receptor (Homo sapiens) (UniProt P30968); test: Human gonadotropin-releasing hormone receptor (GnRHR) small molecule agonists, calcium flux assay in GnRHR-HEK293 cells (AID 1920063); also: nearly all actives have a fitted effect of over 35% in size
Procedure, shortened: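 Intracellular calcium rise is the read-out: engineered human GnRHR HEK293 cells, dye-loaded, are exposed to DMSO-dissolved compounds and fluorescence at Ex/Em 480/540 is tracked for 3 min.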

[4] = molecular target: KiSS-1 receptor (Homo sapiens) (UniProt Q969F8); test: Human kisspeptin (KISS1R) small molecule agonists, calcium flux assay in KISS1R-HEK293 cells (AID 1920064; active = well fitted curve in the direction sought with a large enough effect in the repeat runs; an effect the other way counts as inactive or inconclusive)
Procedure, shortened: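 Concentration-response testing used 15 concentrations in triplicate on human KISS1R-expressing HEK293 cells. Calcium-dependent fluorescence (Ex/Em 480/540) was followed kinetically for 3 min after compound transfer.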

[5] = G protein-coupled receptor (GPCR) small molecule agonists, calcium flux assay: HEK293 wild type cell line counter screen (AID 1920065)
Procedure, shortened: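 Fluorescence intensity signals activation. After overnight (18 h) culture and a 1 h calcium dye load at 37 C, compounds are added by pin tool and the plate read at 480/540 nm for 3 min in 1 s steps.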

[6] = p53 small molecule agonists, cell-based qHTS assay with rat liver microsomes (AID 1963578)
Procedure, shortened: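 p53RE-bla cells, 4,000/well, pre-incubated 5 h, then given compounds plus rat liver microsomes (0.5 mg/mL final) and NADPH (0.5 mg/mL final). Incubation 16 h at 37 C; beta-lactamase reporter read by LiveBLAzer fluorescence after 2 h at room temperature.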

[7] = p53 small molecule agonists, cell-based qHTS assay with human liver microsomes: qHTS cell viability counter screen (AID 1963579); also: nearly all actives have a fitted effect of over 45% in size
Procedure, shortened: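 p53RE-bla cells, 4,000/well, dosed 5 hours after plating, with human liver microsomes (0.5 mg/mL final) plus NADPH (0.5 mg/mL final), 16 hours at 37 C. Viability read as CellTiter-Glo luminescence after 30 min at room temperature.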

[8] = p53 small molecule agonists, cell-based qHTS assay with rat liver microsomes: qHTS cell viability counter screen (AID 1963580); also: nearly all actives have a fitted effect of over 45% in size
Procedure, shortened: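 Counter screen for cytotoxicity under metabolic activation: rat liver microsomes and NADPH, 0.5 mg/mL final each, added with compounds to p53RE-bla HCT-116 cells; 16 h at 37 C, then ATP luminescence read.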

[9] = p53 small molecule agonists, cell-based qHTS assay: qHTS cell viability counter screen (AID 1963581); also: nearly all actives have a fitted effect of over 45% in size
Procedure, shortened: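 Luminescence from CellTiter-Glo, reflecting ATP content, serves as the cytotoxicity measure; it is taken after the 2 h reporter substrate step in HCT-116 p53RE-bla cells dosed for 16 h at 37 C.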

[10] = p53 small molecule agonists, cell-based qHTS assay (AID 1963582; active = well fitted activation curve with a large enough effect in the signal ratio in the repeat runs, not every such curve was filed as active; the % refers to the signal ratio)
Procedure, shortened: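 After plating, p53RE-bla cells sat 5 h in the incubator; compounds or DMSO vehicle were pinned in; a 16 h incubation at 37 C followed; FRET substrate was added and, 2 h later at RT, fluorescence was measured.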

[11] = molecular target: 5-hydroxytryptamine receptor 2A (Homo sapiens) (UniProt P28223); test: 5-hydroxytryptamine receptor 2A (HTR2A) small molecule antagonists, cell-based qHTS assay (AID 1963586); also: nearly all actives have a fitted effect of over 45% in size
Procedure, shortened: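 CHO cells stably expressing human HTR2A were plated for 18 h at 37 C, then loaded with calcium dye for 1 h. Compounds were preincubated 5 min at room temperature before DOI (4 nM solution) was added. Kinetic fluorescence was read for 3 min.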

[12] = molecular target: 5-hydroxytryptamine receptor 2A (Homo sapiens) (UniProt P28223); test: 5-hydroxytryptamine receptor 2A (HTR2A) small molecule agonists, cell-based qHTS assay (AID 1963587); also: nearly all actives have a fitted effect of over 30% in size
Procedure, shortened: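 HTR2A-CHO cells, plated 18 h at 37 C/5% CO2, dye-loaded 1 h at 37 C; compounds in DMSO added by pin tool (agonist mode). Intracellular calcium flux read as kinetic fluorescence on FDSS over 2 min at 1 s intervals.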

[13] = molecular target: Muscarinic acetylcholine receptor M1 (Homo sapiens) (UniProt P11229); test: Cholinergic receptor muscarinic 1 (CHRM1) small molecule antagonists, cell-based qHTS assay (AID 1963588); also: nearly all actives have a fitted effect of over 40% in size
Procedure, shortened: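 Compounds were tested at 15 concentrations in three independent runs. Dye-loaded CHRM1-CHO cells were exposed 5 min at room temperature before stimulation by acetylcholine added at 50nM. Intracellular calcium was read kinetically on FDSS for 3 min.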

[14] = molecular target: Muscarinic acetylcholine receptor M1 (Homo sapiens) (UniProt P11229); test: Cholinergic receptor muscarinic 1 (CHRM1) small molecule agonists, cell-based qHTS assay (AID 1963589); also: nearly all actives have a fitted effect of over 35% in size
Procedure, shortened: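 Fluorescent calcium dye reports M1 activation in stably transfected CHO cells. Compounds, 15 concentrations, added after 1 h dye loading at 37 C; kinetic reading at 1 sec intervals.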

[15] = cAMP Responsive Elements (CRE) small molecule antagonists, cell-based qHTS assay (AID 1963591; active = well fitted inhibition curve with a large enough effect in the signal ratio in the repeat runs, not every such curve was filed as active; the % refers to the signal ratio)
Procedure, shortened: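 Stimulation used NKH477 at a final 0.25 uM for 3 h in compound-treated CRE-bla HEK293T cells, seeded 18 h beforehand. Reporter activity was measured with LiveBLAzer B/G FRET substrate after 2 h at room temperature.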

[16] = molecular target: Beta-2 adrenergic receptor (Homo sapiens) (UniProt P07550); test: Adrenergic beta2 receptor (ADRB2) small molecule antagonists, cell-based qHTS assay (AID 1963592); also: series mostly up to about 92 µM; nearly all actives have a fitted effect of over 50% in size
Procedure, shortened: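 Assay format: CHO-ADRB2 cells, 18-20hr seeding at 37C/5% CO2, then compound plus 1nM isoproterenol agonist mix for 0.5hr RT. Homogeneous time-resolved fluorescence cAMP detection after 1hr, expressed as 665/615 nm ratio.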

[17] = molecular target: D(2) dopamine receptor (Homo sapiens) (UniProt P14416); test: Dopamine D2 receptor (DRD2) small molecule agonists, cell-based qHTS assay (AID 1963594); also: nearly all actives have a fitted effect of over 35% in size
Procedure, shortened: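 HEK293 cells stably expressing DRD2 were cultured 24 h at 37 C, then given Ro20-1724 (0.1 mM final) and compounds for 10 min at room temperature. NKH477 (200nM) was then added for 30 min. cAMP was read by HTRF.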

[18] = molecular target: D(2) dopamine receptor (Homo sapiens) (UniProt P14416); test: Dopamine D2 receptor (DRD2) small molecule antagonists, cell-based qHTS assay (AID 1963595; active = well fitted inhibition curve with a large enough effect in the signal ratio in the repeat runs, with a control signal flat; the % refers to the signal ratio)
Procedure, shortened: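 Stable D2 receptor HEK293 line, 24 h after seeding. Compound preincubated 10 min, then quinpirole (12 nM) with forskolin analogue NKH477 (200 nM), 30 min, room temperature. Detection by time-resolved FRET of cAMP.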

[19] = cAMP Responsive Elements (CRE) small molecule agonists, cell-based qHTS assay (AID 1963590)
Procedure, shortened: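 Compound exposure lasted 3 h at 37 C/5% CO2 in CRE-bla HEK 293T cells grown in assay medium with 10% dialyzed FBS and 25 mM HEPES. Reporter signal came from LiveBLAzer B/G FRET substrate, 2 h, room temperature.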

Measured: Potency

Chain of 5-hydroxytryptamine receptor 2A (Homo sapiens) (P28223 whole entry, looked up): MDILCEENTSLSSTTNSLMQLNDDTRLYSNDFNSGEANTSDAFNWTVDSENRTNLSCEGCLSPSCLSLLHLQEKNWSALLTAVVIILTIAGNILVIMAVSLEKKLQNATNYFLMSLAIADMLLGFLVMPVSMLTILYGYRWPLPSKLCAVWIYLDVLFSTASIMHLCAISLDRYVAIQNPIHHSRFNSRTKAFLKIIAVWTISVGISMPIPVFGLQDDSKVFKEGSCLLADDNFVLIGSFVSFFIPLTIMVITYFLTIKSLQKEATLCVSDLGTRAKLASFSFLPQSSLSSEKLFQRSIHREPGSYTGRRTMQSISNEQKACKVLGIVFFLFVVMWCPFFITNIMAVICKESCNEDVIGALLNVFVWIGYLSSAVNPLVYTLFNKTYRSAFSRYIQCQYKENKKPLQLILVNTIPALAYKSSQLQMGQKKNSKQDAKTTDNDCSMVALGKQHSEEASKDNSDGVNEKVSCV
Chain of Muscarinic acetylcholine receptor M1 (Homo sapiens) (P11229 whole entry, looked up): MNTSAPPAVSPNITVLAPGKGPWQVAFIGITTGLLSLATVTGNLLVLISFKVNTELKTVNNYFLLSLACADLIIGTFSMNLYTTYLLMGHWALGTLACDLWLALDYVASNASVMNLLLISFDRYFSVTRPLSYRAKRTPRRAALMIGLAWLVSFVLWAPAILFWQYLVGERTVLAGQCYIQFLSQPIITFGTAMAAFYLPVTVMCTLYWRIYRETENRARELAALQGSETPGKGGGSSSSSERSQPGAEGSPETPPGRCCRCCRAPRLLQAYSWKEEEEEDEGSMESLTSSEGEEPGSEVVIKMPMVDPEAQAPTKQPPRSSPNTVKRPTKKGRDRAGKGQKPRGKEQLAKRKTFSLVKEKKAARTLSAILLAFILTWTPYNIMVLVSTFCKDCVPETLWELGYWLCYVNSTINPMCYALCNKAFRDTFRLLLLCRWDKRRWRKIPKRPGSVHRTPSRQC
Chain of D(2) dopamine receptor (Homo sapiens) (P14416 whole entry, looked up): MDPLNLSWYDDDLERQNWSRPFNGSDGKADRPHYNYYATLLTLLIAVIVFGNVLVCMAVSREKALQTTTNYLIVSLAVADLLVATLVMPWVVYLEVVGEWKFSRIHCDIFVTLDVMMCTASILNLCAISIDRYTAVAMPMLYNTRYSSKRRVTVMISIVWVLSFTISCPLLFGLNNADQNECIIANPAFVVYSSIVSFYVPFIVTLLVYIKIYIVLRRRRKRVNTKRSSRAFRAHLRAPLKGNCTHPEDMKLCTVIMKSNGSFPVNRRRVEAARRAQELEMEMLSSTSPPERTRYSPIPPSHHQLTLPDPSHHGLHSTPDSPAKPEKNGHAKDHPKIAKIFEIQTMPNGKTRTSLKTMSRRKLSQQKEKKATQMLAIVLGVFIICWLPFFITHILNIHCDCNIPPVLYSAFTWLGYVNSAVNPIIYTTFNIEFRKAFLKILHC
Chain of Gonadotropin-releasing hormone receptor (Homo sapiens) (P30968 whole entry, looked up): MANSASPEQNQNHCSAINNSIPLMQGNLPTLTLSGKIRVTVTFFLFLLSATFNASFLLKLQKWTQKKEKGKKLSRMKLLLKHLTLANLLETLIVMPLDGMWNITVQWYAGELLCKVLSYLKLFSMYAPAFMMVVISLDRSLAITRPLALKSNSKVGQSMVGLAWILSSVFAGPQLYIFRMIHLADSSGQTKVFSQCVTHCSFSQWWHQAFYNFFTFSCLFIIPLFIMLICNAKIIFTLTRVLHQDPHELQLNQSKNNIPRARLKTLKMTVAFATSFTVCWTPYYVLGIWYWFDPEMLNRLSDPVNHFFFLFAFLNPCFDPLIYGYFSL
Chain of KiSS-1 receptor (Homo sapiens) (Q969F8 whole entry, looked up): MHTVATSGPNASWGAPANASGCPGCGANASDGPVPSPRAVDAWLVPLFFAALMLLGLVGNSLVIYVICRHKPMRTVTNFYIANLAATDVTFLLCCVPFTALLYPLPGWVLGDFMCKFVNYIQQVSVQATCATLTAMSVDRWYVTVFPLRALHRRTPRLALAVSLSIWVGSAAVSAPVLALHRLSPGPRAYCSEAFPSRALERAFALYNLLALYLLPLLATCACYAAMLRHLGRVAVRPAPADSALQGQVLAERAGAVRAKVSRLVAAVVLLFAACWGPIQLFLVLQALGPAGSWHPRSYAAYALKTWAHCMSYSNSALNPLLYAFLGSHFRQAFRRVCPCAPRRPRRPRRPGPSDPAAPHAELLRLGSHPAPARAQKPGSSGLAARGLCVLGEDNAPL
Chain of Beta-2 adrenergic receptor (Homo sapiens) (P07550 whole entry, looked up): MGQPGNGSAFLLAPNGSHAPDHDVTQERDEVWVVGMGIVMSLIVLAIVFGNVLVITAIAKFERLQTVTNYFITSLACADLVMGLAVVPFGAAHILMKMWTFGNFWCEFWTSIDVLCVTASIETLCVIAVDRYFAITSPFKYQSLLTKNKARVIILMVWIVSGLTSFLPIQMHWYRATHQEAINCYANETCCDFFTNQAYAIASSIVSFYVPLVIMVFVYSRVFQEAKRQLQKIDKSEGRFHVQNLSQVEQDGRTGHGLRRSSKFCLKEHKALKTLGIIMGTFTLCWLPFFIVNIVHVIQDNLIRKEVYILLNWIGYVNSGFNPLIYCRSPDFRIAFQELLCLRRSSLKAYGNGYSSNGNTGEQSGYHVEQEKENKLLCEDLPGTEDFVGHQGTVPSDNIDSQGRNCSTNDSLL

C[C@@H]1C[C@H]2[C@@H]3CCC4=CC(=O)C=C[C@]4(C)[C@@]3(Cl)[C@@H](O)C[C@]2(C)[C@@]1(OC(=O)c1ccco1)C(=O)CCl
inactive: [1] | [2] | [3] | [4] | [5] | [6] | [7] | [8] | [9] | [10] | [11] | [12] | [13] | [14] | [15] | [16] | [17] | [18]

O=C(O)COC(=O)Cc1ccccc1Nc1c(Cl)cccc1Cl
inactive: [1] | [2] | [3] | [4] | [5] | [6] | [7] | [8] | [9] | [10] | [19] | [15] | [16] | [17]

CN(C)C(=O)Oc1cccc([N+](C)(C)C)c1
inactive: [1] | [2] | [3] | [4] | [5] | [6] | [7] | [8] | [9] | [10] | [15] | [16] | [17]

CCC(=O)OCCC(C)CCC=C(C)C (centres undefined)
inactive: [1] | [2] | [3] | [4] | [5] | [6] | [7] | [8] | [9] | [10] | [11] | [12] | [13] | [14] | [19] | [15] | [16] | [17] | [18]
